Screening results (PubChem BioAssay)
Shown are actives, neighbours in structure and some others; about 1.2% of the full set was active somewhere.
PG9 binder = binds the HIV-1 gp120 antibody PG9; TR-FRET gp120-PG9 antibody binding; 360,000 tested, 0.43% active; inhibition, % at 6.7 µM; AID 624416; in the data active = inhibition above about 8.5%
PKA-R2B activ = activates the human PKA-R2B holoenzyme complex | P22694+P31323 | 340,000 tested, 0.079% active | PKA-R2B holoenzyme dissociation, Cy5-IP20 fluorescence polarization; R2B truncated from residue 108, S112A mutant; 0% DMSO only, 100% 113 µM cGMP | activation, % at 11.4 µM;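 active = activation above a cutoff set at the mean over all compounds plus 3 SD, cut at about 18% in these data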;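 note: higher means more holoenzyme dissociation and a rise in polarization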
Target sequence (P31323 whole entry, looked up, other chains not shown, the tested form may be a part): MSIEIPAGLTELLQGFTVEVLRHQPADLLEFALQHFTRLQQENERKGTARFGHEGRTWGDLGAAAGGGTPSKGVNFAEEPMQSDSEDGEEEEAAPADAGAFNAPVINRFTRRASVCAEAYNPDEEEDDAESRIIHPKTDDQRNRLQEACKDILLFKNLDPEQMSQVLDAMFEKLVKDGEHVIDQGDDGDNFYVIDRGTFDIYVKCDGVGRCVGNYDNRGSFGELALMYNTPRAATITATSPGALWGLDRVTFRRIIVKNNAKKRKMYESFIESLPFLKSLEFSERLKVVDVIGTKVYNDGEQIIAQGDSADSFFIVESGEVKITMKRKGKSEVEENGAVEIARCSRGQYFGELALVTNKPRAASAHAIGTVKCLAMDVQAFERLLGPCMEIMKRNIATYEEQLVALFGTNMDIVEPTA
Rev-erbA mod = modulators of human Rev-erb alpha DNA binding | 370,000 tested, 0.79% active | Rev-erbα–FITC-DNA binding, fluorescence polarization, 90 min | activity, % at 10 µM;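 active = activity above about 14%, limit read from the data; passing the limit was not always enough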
PKA-R1A act = PKA-R1A complex activation | P00514+P68181 | PKA-R1A dissociation, Cy5-IP20 fluorescence polarization; scaled: DMSO 0%, 113 µM cGMP 100% | activation, % at 11.4 µM | 340,000 tested, 0.083% active;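 active = percent activation above the mean of all tested compounds plus 3 SD, cut at about 19% in these data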;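 note: higher means more PKAc released from R1A so a rise in polarization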
PG9 binder conf = PG9 antibody binding, confirmed | 1,500 tested, 90% active | inhibition, % at 6.7 µM | TR-FRET PG9 antibody binding, biochemical | AID 651571 | shares compounds with PG9 binder; in the data active = inhibition above about 9%
PGV04 counter = counter-screen for PG9 binders: binding control antibody PGV04. shares compounds with PG9 binder. TR-FRET PGV04 antibody-gp120 binding, biochemical. inhibition, % at 6.7 µM. 1,500 tested, 95% active. AID 651604; in the data active = inhibition above about 9.5%
PG9 bind DR = small molecules binding HIV-1 gp120 antibody PG9; shares compounds with PG9 binder; TR-FRET PG9 antibody-gp120 binding inhibition; IC50, µM; 95 tested, under 10 active; in the data active = IC50 below about 10 µM
PGV04 DR counter = counter-screen for PG9 binders: binding to control antibody PGV04; IC50, µM; 95 tested, 20% active; TR-FRET binding to control antibody PGV04; shares compounds with PG9 binder
PG126 DR counter = counter-screen for PG9 binders: binding to control antibody PG126; shares compounds with PG9 binder; TR-FRET binding to antibody PG126, counterscreen; 95 tested, 20% active; IC50, µM
Hits are given with their value. Cut-off read from the data, not from the text of the source, unless noted: active = IC50 below about 9 µM; inactive = the rest.

For O=C(CSc1nc2ccccc2c(=O)[nH]1)NCc1ccc(Cl)cc1 the results were PG9 binder 12.3, PKA-R2B activ inactive, Rev-erbA mod inactive, PKA-R1A act inactive, PG9 binder conf 24.1 and PGV04 counter 27.4.
Screening COc1ccc2c(-c3ccccc3)cc3nnnn3c2c1 returned PG9 binder 9.9, PKA-R2B activ inactive, Rev-erbA mod inactive, PKA-R1A act inactive, PG9 binder conf 10.5 and PGV04 counter 23.6.
`COC(=O)[C@H](C(C)C)N1Cc2nnn(CC3CCCCC3)c2-c2ccccc2S1(=O)=O` gave Rev-erbA mod inactive.
For COc1ccc(Nc2cnn(-c3nc4ccccc4s3)c(=O)c2Cl)cc1 the results were PG9 binder inactive, PKA-R2B activ inactive, Rev-erbA mod inactive and PKA-R1A act inactive.
`Cc1nn(CCc2nn[nH]n2)c2nc(-c3ccc(Br)cc3)cc(C(F)(F)F)c12` gave PG9 binder 19.3, PKA-R2B activ inactive, Rev-erbA mod inactive, PKA-R1A act inactive, PG9 binder conf 26.9 and PGV04 counter 36.8.
For CC(=O)c1c(OC(=O)c2ccccc2)ccnc1C(F)(F)F the results were PG9 binder 9.2, PKA-R2B activ inactive, Rev-erbA mod inactive, PKA-R1A act inactive, PG9 binder conf 10.5 and PGV04 counter 11.1.
For CCCSS/C(CCO)=C(/C)N(C=O)Cc1cnc(C)nc1N the results were Rev-erbA mod inactive.
O=C(Nc1scc(-c2ccccc2)c1C(=O)O)c1ccco1 was read as PG9 binder inactive, PKA-R2B activ inactive, Rev-erbA mod inactive and PKA-R1A act inactive.
For CCCCCN1CCCCC(NC(=O)C2CCCCC2)C1=O (stereo not given) the results were Rev-erbA mod inactive.
Screening O=C(NCCc1c[nH]c2ccccc12)OCc1cn(-c2ccccc2Cl)nn1 returned Rev-erbA mod inactive.
CC1C(=O)N(Cc2cn(CCC3OCCO3)nn2)CCS(=O)(=O)N1Cc1ccc(-c2ccncc2)cc1 (stereo not given) was read as PG9 binder inactive, PKA-R2B activ inactive, Rev-erbA mod inactive and PKA-R1A act inactive.
Screening Cc1cc(NC(=O)COc2ccc3c(C)c(C)c(=O)oc3c2)no1 returned PG9 binder inactive, PKA-R2B activ inactive, Rev-erbA mod inactive and PKA-R1A act inactive.
O=c1[nH]c(SCc2nc3ccccc3c(=O)n2-c2ccccc2)nc2ccccc12 was read as PG9 binder 13.0, PKA-R2B activ inactive, Rev-erbA mod inactive, PKA-R1A act inactive, PG9 binder conf 21.7 and PGV04 counter 27.5.
Cc1ccc(C)c(NC(=O)CN(C)C(=O)c2cc3c(s2)CCCCC3)c1 was read as PG9 binder 10.8, PKA-R2B activ inactive, Rev-erbA mod inactive, PKA-R1A act inactive, PG9 binder conf 16.3 and PGV04 counter 21.9.
Cc1cccc(C)c1NC(=O)CN(C)C(=O)CCc1nc2sc3c(c2c(=O)[nH]1)CCCC3 was read as PG9 binder inactive, PKA-R2B activ inactive, Rev-erbA mod inactive and PKA-R1A act inactive.
`CSCCCNC(=O)c1cn(C(C)c2ccccc2)nn1` (stereo not given) gave Rev-erbA mod inactive.
For C(#CC1=CCCCC1)CNCC1CC1 the results were Rev-erbA mod inactive.
Screening COc1ccc(Cn2ccc3ccc(-c4ccc5ccn(C(=O)c6ccccc6)c5c4)cc32)cc1 returned Rev-erbA mod inactive.
`COCc1cc(N2CCN(C(=O)OC(C)(C)C)C[C@@H]2C)ccc1Br` gave PG9 binder inactive and Rev-erbA mod inactive.
Screening COc1ccc(NC(=O)c2c(NC(=O)CNCC(C)C)sc3c2CCC3)c(OC)c1 returned PG9 binder 11.5, PKA-R2B activ inactive, Rev-erbA mod inactive, PKA-R1A act inactive, PG9 binder conf 9.9, PGV04 counter 9.5, PG9 bind DR inactive, PGV04 DR counter inactive and PG126 DR counter inactive.
For CCOc1cccc(-c2nn3c(-c4ccco4)nnc3s2)c1 the results were PG9 binder 11.9, PKA-R2B activ inactive, Rev-erbA mod inactive, PKA-R1A act inactive, PG9 binder conf 38.9, PGV04 counter 29.0, PG9 bind DR inactive, PGV04 DR counter inactive and PG126 DR counter inactive.
For COc1cc(OC)c(C2Nc3cccc4cccc(c34)N2)c(OC)c1 the results were PG9 binder 11.9, PKA-R2B activ inactive, Rev-erbA mod inactive, PKA-R1A act inactive, PG9 binder conf inactive and PGV04 counter 12.0.
For O=C(NNC(=O)c1ccc(Br)s1)c1cccc(S(=O)(=O)N2CCCC2)c1 the results were PG9 binder inactive, PKA-R2B activ inactive, Rev-erbA mod inactive and PKA-R1A act inactive.
For CCn1c(CNC(=O)c2ccccc2Cl)cc2ccccc21 the results were PG9 binder 10.4, PKA-R2B activ inactive, Rev-erbA mod inactive, PKA-R1A act inactive, PG9 binder conf 24.1 and PGV04 counter 35.4.
Cc1c(Cl)ccc2c(C(=O)O)cc(-c3ccccc3)nc12 was read as PG9 binder inactive, PKA-R2B activ inactive, Rev-erbA mod inactive and PKA-R1A act inactive.
`N#Cc1ccc(Cn2ccc3ccc(-c4ccc5ccn(Cc6ccc(C#N)cc6)c5c4)cc32)cc1` gave Rev-erbA mod inactive.
`c1ccc(-c2ccc(CNc3nc(-c4ccccn4)nnc3-c3ccccc3)cc2)cc1` gave Rev-erbA mod inactive.
For CCCCc1ccc2nc(NC(=O)c3ccco3)sc2c1 the results were Rev-erbA mod inactive.
Screening COCCN(CCOC)S(=O)(=O)c1ccc(C(=O)Nc2nc(-c3ccncc3)cs2)cc1 returned PG9 binder 15.5, PKA-R2B activ inactive, Rev-erbA mod inactive, PKA-R1A act inactive, PG9 binder conf 16.1 and PGV04 counter 21.1.
`Cc1cc2cc3c(cc2nc1SCC(=O)OC(C)C)OCCO3` gave PG9 binder 17.4, PKA-R2B activ inactive, Rev-erbA mod inactive, PKA-R1A act inactive, PG9 binder conf 23.1 and PGV04 counter 26.2.
Screening Cc1cc(C(=O)Nc2ccc(F)cc2)n(-c2ccccc2)n1 returned Rev-erbA mod inactive.
O=C(CSc1nc2ccccc2c(=O)n1Cc1ccc(Cl)cc1)NCc1cccs1 was read as PG9 binder 16.6, PKA-R2B activ inactive, Rev-erbA mod inactive, PKA-R1A act inactive, PG9 binder conf 21.1 and PGV04 counter 30.1.
